# An excerpt weighted towards active compounds, which were near 0.69% of everything screened.
# Glioma ERSR ind: induces the endoplasmic reticulum stress response in human glioma cells. U87-MG GRP78 promoter luciferase reporter, 16 h. actives 0.02% (n = 420,000). Potency, µM, without a hit: at the top dose activation, usual class: activators; further: series mostly up to about 76 µM; % of control where 0% means no effect; nearly all actives have a fitted effect of over 35% in size
#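 ERSR induction read as luciferase luminescence (Bright-Glo, 10 min at room temperature) in stably transfected human U87-MG glioma cells exposed to compounds for 16 h, using GRP78 as sensor.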
# Vif-APOBEC3F blk: Vif-A3F binding inhibition | HeLa A3F-eYFP + Vif (tagged APOBEC3F with the HIV-1 protein that degrades it), YFP fluorescence increase | Potency, µM (doses to about 46.1 µM), for the others: at the highest dose activity, negative = active | actives 0.2% (n = 390,000) | AID 602313; further: % of control where 0% means no effect; nearly all actives have a fitted effect of over 65% in size
#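 HeLa cells stably expressing Vif plus C-terminally eYFP-tagged A3F were seeded, incubated overnight at 37 deg C, dosed with compound, incubated overnight again at 37 deg C. Yellow fluorescence (Ex 488/Em 500-530) reported blocked Vif-mediated A3F-eYFP degradation.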
# Vif-APOBEC3G blk: inhibitors of Vif-APOBEC3G interaction. Potency, µM (titrated, usually from 46.1 µM), for the others: top-dose activity, negative = active, most hits filed as inhibitors. Q9HC16. AID 602310. HeLa A3G-eYFP + Vif (tagged APOBEC3G with the HIV-1 protein that degrades it), YFP fluorescence, overnight. actives 0.076% (n = 410,000); further: on the % scale 0 is the no-effect control and ±100 the full control effect; nearly all actives have a fitted effect of over 60% in size
# Target sequence (Q9HC16 whole entry, looked up): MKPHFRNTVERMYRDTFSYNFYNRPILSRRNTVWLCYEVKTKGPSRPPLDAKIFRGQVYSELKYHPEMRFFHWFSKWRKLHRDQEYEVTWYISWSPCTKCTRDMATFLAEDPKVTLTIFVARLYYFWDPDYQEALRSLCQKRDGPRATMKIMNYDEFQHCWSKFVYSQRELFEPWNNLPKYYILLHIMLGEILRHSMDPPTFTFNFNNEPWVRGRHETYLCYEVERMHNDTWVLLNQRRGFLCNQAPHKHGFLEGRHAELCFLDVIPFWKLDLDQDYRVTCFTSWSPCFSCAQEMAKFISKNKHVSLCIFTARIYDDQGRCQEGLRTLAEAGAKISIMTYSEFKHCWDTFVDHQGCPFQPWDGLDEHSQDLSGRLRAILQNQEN
#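 HeLa cells stably expressing Vif and C-terminally eYFP-tagged A3G, seeded overnight at 37 deg C, then exposed to compound by pintool overnight at 37 deg C. Rise in yellow fluorescence (Ex 488/Em 500-530, Acumen) marks blocked Vif-driven A3G degradation.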
# FUS suppressor: FUS proteinopathy suppression in yeast | S. cerevisiae FUS-expressing, growth rescue, OD600, 24 h | actives 0.24% (n = 390,000) | Potency, µM (top dose mostly 76.6 µM), hits mostly activators | AID 1347120;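 further: plate controls were DMSO vehicle for no effect and reference control for full effect; nearly all actives have a fitted effect of over 55% in size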
#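 S. cerevisiae expressing FUS from galactose induction served as the toxicity model. Growth after 24hr at 30C, read as absorbance at 600 nm, indicates suppression of toxicity; compounds dosed at several concentrations.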
# PINK1 expr mod: modulators of PINK1 expression; PINK1 immunofluorescence, high-content cytometry, 24 h; Potency, µM (series often up to 76.6 µM), for inactives: top-dose activation (PINK1 increase), usual class: activators; actives 0.2% (n = 410,000); AID 624263; active means well fitted activation curve with a large enough effect; inconclusive means small, poorly fitted or top-dose-only effect; cell line not stated here; further: % of control where 0% means no effect; nearly all actives have a fitted effect of over 65% in size
#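 PINK1 protein level read as immunofluorescence by microplate cytometer in a fixed, stained stable cell line after 24 h exposure to five compound concentrations, with CCCP as control.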
# Abeta yeast res: restores growth of yeast expressing A-beta42 peptide; actives 0.063% (n = 410,000); yeast expressing A-beta42, growth rescue, OD600, 48 h; response scale: 0% DMSO, 100% iron-clioquinol control; Potency, µM (series often up to 46.1 µM), most hits filed as activators; further: nearly all actives have a fitted effect of over 55% in size
#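 Growth rescue measured by 600 nm absorbance after 48 h yeast culture at 30 C with compound. Values normalized between DMSO and an equimolar ferric chloride plus clioquinol control.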
# Numbers without * were called inactive; i = inactive; ? = inconclusive; . = no result given; ! = not confirmed by another sample; [ ] = dose if it differs, or a comment. Unless noted, the call rests on the fitted dose curve; in most records, active means well fitted curve in the direction sought with a large enough effect; inconclusive means small, poorly fitted or top-dose-only effect, or another doubt; inactive means no such curve, though single readings can be large; an effect the other way counts as inactive or inconclusive. Potency means the concentration at half of the fitted maximal effect.
SMILES,Glioma ERSR ind,Vif-APOBEC3F blk,Vif-APOBEC3G blk,FUS suppressor,PINK1 expr mod,Abeta yeast res
Cc1cccc(NC(=O)c2nc[nH]c2C(=O)N[C@@H](CC(C)C)C(=O)OC(C)(C)C)c1,-2%,5%,-15%,i,6%,6.3µM*
Cn1c(=O)c2cc(NC(=O)Cc3ccccc3F)ccc2n1-c1ccc(C(C)(C)C)cc1,1%,.,-20%,?,28%,i
Cc1occc1-c1nnc(SCC(=O)Nc2nc(-c3ccccc3)cs2)o1,0%,-13%,-4%,i,10µM*,i
Cc1ccc(NC(=S)NNc2ncc(C(F)(F)F)cc2Cl)c(C)c1,-13%,9%,-3%,?,7%,?
O=C(OCc1ccc(F)cc1)c1ccc2c(c1)-c1ccccc1C2=O,-2%,-6%,0%,i,0%,i
Cc1cnc(C)c(-c2cc(F)cc3c2OC(CNC(=O)C2CCOC2)C3)n1 (stereo not given),-2%,.,.,.,3%,.
CCn1nc(C)cc1C(=O)NCC1Cc2cc(C)cc(-c3ccccc3C(=O)OC)c2O1 (stereo not given),-3%,.,.,.,1%,.
CCOC(=O)/C(C#N)=C\C=C1C=CN(C)C=C1,-3%,22µM*,?,i,18%,i
CCOc1ccc(CC(=O)Nc2sc(Cc3ccccc3)c(C)c2C(N)=O)cc1OCC,-2%,1%,-15%,14µM*,20%,i
Cc1c(C(=O)NCC(C)(C)N2CCOCC2)cnn1-c1ncc2c(n1)-c1ccccc1CC2,-2%,.,.,.,0%,.
O=C(NCC1CCC2(CCN(Cc3cc4ccccc4o3)CC2)O1)c1ccccc1 (stereo not given),-4%,.,.,.,4%,.
COc1ccc(S(=O)(=O)n2nc(-c3ccco3)nc2NCc2ccc(N(C)C)cc2)cc1,1%,-6%,4%,32µM*,1%,i
COC(=O)c1cn([C@@H]2C[C@@H](C(=O)N3CCCCCC3)N(Cc3cc4ccccc4s3)C2)nn1,?,.,.,.,0%,.
O=[N+]([O-])c1ccc2[nH]c(O)c(N=Nc3ccc(F)cc3)c2c1,-2%,-32%,0%,i,28µM*,i
COc1cc(C2=NOC(C(=O)NCc3ccco3)C2)cc(OC)c1OC (stereo not given),-6%,-9%,?,i,11µM*,i
N#CC(C#N)=C1C=CC=CN1/C(=C\c1ccco1)C(=O)c1ccccc1,-14%,20µM*,?,i,-1%,i
CC1(C)S[C@@H]2[C@H](NC(=O)[C@H](N)c3ccccc3)C(=O)N2[C@@H]1C(=O)OCOC(=O)[C@@H]1N2C(=O)C[C@@H]2S(O)(O)C1(C)C,-4%,.,.,.,.,.
O=C(CSc1nc(O)cc(=O)n1-c1ccccc1)Nc1ccc(Br)cn1,8%,-1%,-5%,28µM*,3%,i
COCc1c(C(=O)NCC2CCCN(C)C2)cnn1-c1ncc2c(n1)-c1ccccc1CCC2 (stereo not given),-4%,.,.,.,0%,.
NS(=O)(=O)c1ccc(NC(=O)c2ccc3c(c2)OCO3)cc1,1%,-11%,0%,i,7%,i
Cc1nc(C)c(C(=O)NCc2nc(-c3cccc(NC(=O)c4ccccn4)c3)oc2C)s1,-5%,.,.,.,-1%,.
CCOC(=O)COc1cc(Br)c(/C=N/Nc2ccccc2)cc1OC,35µM*,0%,-14%,i,2%,i
COc1cc(OC)c2c(c1)S(=O)(=O)C(c1ccccc1)=C2N,-3%,0%,-5%,i,3%,16µM*
O=C(N/N=C/C=C/c1ccccc1[N+](=O)[O-])c1cccs1,3%,0%,-8%,.,2%,i
COc1ccccc1OCC(=O)NNC(=S)NC(=O)c1ccco1,-5%,-11%,2%,i,3%,7.9µM*
SMILES,Glioma ERSR ind,Vif-APOBEC3F blk,Vif-APOBEC3G blk,FUS suppressor,PINK1 expr mod,Abeta yeast res
O=C(CN1C(=O)S/C(=C\c2ccccn2)C1=O)Nc1ccccc1,-1%,-5%,2%,i,13%,i
Cc1nnc(N2C(=O)C(O)=C(C(=O)c3ccco3)C2c2ccc(C(C)C)cc2)s1 (stereo not given),-2%,-6%,-13%,7.1µM*,2%,i
COc1ccc(Nc2nc3cc(C)ccc3cc2C#N)c(OC)c1,-6%,?,?,i,19%,i
CC(NC(=O)c1cc(F)ccc1F)c1nnc2n1CCN(Cc1ccc(-c3ccccc3)cc1)CC2 (stereo not given),-5%,.,.,.,0%,.
O=C(Nc1ccc(N2CCOCC2)c(S(=O)(=O)Nc2ccccc2Cl)c1)c1ccccc1,-1%,-6%,-1%,i,1%,i
C[C@@H]1CN([C@H](C)CO)C(=O)c2cc(NC(=O)Nc3ccc(C(F)(F)F)cc3)ccc2O[C@H]1CN(C)S(=O)(=O)c1cccs1,-2%,-2%,0%,10µM*,0%,i
Cc1cccc(C)c1N(CCCc1cccnc1)C(=O)[C@@H](C)N,-2%,.,.,.,.,.
COCCn1c(C)cc(C2=NNC(=Nc3ccc(OC)cc3)SC2)c1C,-2%,2%,?,?,2%[38.3 µM],i
C/C(=N\NC(=O)Cc1ccccc1)c1ccc(Br)s1,1%,-3%,-2%,i,3%,i
O=CNc1cc(-c2ccccc2Oc2ccccc2)cn2c(-c3ccc(F)cc3)cnc12,0%,.,-18%,?,2%,i
COC(=O)c1c(N)c(C#N)c2n1CCCCC2,-5%,-5%,1%,i,8.9µM*,i
CCOc1ccc(CCN2C(=O)C(=O)N([C@@H](Cc3ccccc3)CN3CCC[C@H]3CN3C(=O)C(=O)NC[C@@H]3Cc3ccccc3)C[C@@H]2Cc2ccc(O)cc2)cc1,.,.,.,16µM*,-1%,i
CCNC(=S)Nc1ccc2c(c1)c(=O)n(C)n2-c1ccc(C(C)(C)C)cc1,-4%,.,-4%,32µM*,0%,i
O=c1[nH]ncc2c3ccccc3n(Cc3cccc(Cl)c3)c12,1%,25µM*,?,i,4%,i
CN1/C(=C/c2cccc[n+]2CCO)Sc2ccccc21,-4%,8%,-8%,i,0%,i
Cc1cc(C)c(S(=O)(=O)/N=C2/C=C(Sc3ncn[nH]3)C(=O)c3ccccc32)cc1C,-16%,7.1µM*,?,?,1%,i
COC(=O)c1ccccc1-c1c2ccc(=N)cc-2oc2cc(N)ccc12,-1%,21%,10%,i,40µM*,i
O=[N+]([O-])c1cc2cccnc2c2ncccc12,-5%,?,-21%,i,-1%,i
Cc1ccc(SC2=C(Sc3ccc(C)cc3)C(=O)c3ccccc3C2=O)cc1,5%,8.9µM*,-10%,i,?,i
Cc1cnc(SCc2ccccn2)nc1C1CCCN(Cc2ccsc2)C1 (stereo not given),-3%,.,.,.,1%,.
COc1ccc(/C=C/c2c(-c3ccc(OC)cc3)sc3ccc(N4CCOCC4)cc23)cc1,0%,1%,-6%,i,0%,i

# Compound activity (PubChem)
